Sampled rows, rich in hits. Any-hit rate of the full collection: about 19%.
ASM inhibitor – Inhibitors of Secretory Acid Sphingomyelinase (S-ASM): qHTS. Sphingomyelin phosphodiesterase (Homo sapiens), P17405. placental ASM, HMU-PC fluorogenic substrate, 60 min. Potency, µM (highest dose often 57.5 µM), for the others: top-dose activity change, negative = inhibition, hits mostly inhibitors. hit rate 0.006% among 340,000; note: potency is the fitted concentration of half-maximal effect
Target sequence (P17405 47-631 limits assumed): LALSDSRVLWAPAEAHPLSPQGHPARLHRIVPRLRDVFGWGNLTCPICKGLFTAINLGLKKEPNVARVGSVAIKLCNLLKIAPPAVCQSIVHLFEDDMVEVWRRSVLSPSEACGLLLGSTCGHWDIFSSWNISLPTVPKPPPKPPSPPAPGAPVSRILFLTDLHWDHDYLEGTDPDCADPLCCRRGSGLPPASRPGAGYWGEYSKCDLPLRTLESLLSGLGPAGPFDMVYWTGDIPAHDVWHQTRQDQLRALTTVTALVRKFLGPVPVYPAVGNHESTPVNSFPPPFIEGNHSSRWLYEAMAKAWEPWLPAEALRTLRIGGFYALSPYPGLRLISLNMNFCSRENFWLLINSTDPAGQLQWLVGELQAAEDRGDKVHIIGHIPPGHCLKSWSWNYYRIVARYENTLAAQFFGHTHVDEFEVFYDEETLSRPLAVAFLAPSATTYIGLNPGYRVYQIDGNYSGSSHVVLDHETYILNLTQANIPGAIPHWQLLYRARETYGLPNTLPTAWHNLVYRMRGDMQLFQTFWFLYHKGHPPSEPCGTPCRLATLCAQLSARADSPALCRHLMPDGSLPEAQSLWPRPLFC
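HMU-PC0 cleavage (9 uM final) by human placental ASM, 60 min at 37 °C following 10 min compound exposure at RT; stopped at pH 10, fluorescence Ex 386/Em 447 nm.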
IL1B secr inh – qHTS for Inhibitors of Inflammasome Signaling: IL-1-beta AlphaLISA Primary Screen; THP-1 LPS/ATP IL-1B secretion, AlphaLISA, 16 h; hits give low values; activity change, % at 57.5 µM; hit rate 4.7% among 360,000; AID 743279, 2014; in the data active = activity change below about -50%; inconclusive = mostly about -30% to -49%; note: % is set by controls: 0 for no effect and ±100 for the full control effect
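Secreted IL-1B measured by AlphaLISA bead assay after 16 h compound exposure of THP-1 cells; compounds (final up to 57.5 uM) added 1 h before LPS (250 ng/mL) and ATP (1.25 mM) stimulation; lower signal means less secretion.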
DT40 TDP1 no CPT – qHTS for Inhibitors of human tyrosyl-DNA phosphodiesterase 1 (TDP1): qHTS in cells in absence of CPT. DT40 Tdp1-/- hTDP1 cells, no CPT, ATP luminescence, 48 h. Potency, µM (highest dose often 46.2 µM), inactives show at the highest dose activity change, negative = growth inhibition, hits mostly inhibitors. hit rate 15% among 420,000. AID 686978, 2013; note: potency is the fitted concentration of half-maximal effect; % is set by controls: 0 for no effect and ±100 for the full control effect; nearly all actives have a fitted effect of over 55% in size
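DT40 Tdp1-/-;hTDP1 cells, no CPT (DMSO vehicle only), 400 cells/well; compounds pin-transferred; ≥48 hr, 37 °C; CellTiter-Glo 30 min RT dark, luminescence read.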
TDP1 cell CPT – qHTS for Inhibitors of human tyrosyl-DNA phosphodiesterase 1 (TDP1): qHTS in cells in presence of CPT | Potency, µM (top dose mostly 46.2 µM), without a hit: at the highest dose activity change, negative = growth inhibition, hits mostly inhibitors | chicken DT40 Tdp1-/-;hTDP1 cells + 20 nM CPT, ATP luminescence, 48 h | hit rate 12% among 420,000 | AID 686979, 2013; note: potency is the fitted concentration of half-maximal effect; % is set by controls: 0 for no effect and ±100 for the full control effect; nearly all actives have a fitted effect of over 55% in size
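Chicken DT40 Tdp1-/- cells stably complemented with human TDP1 were seeded at 400 cells/well in medium containing 20 nM camptothecin, exposed to pin-transferred compounds, and grown at 37 °C for at least 48 hr. Viability was read as ATP luminescence.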
HepG2 viability – qHTS for Inhibitors of TGF-b: Cytotox Counterscreen | HepG2 CAGA-GFP viability, ATP luminescence, 18 h | Potency, µM (doses to about 46.1 µM), for inactives: top-dose activity change, negative = cytotoxicity, most hits filed as cytotoxic | hit rate 0.76% among 410,000; note: potency is the fitted concentration of half-maximal effect
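HepG2 CAGA-GFP cells (1000/well, DMEM with 1% FBS) received compound, then TGF-beta at 500 pg/mL final, and were incubated 18 hours at 37 degrees C. Viability was read by CellTiter-Glo luminescence. Media-only wells were set as complete cell-killing and DMSO as no toxicity.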
TGFb inhibitor – qHTS for Inhibitors of TGF-b. AID 588855, 2011. Potency, µM (top dose mostly 46.1 µM), for inactives: at the top dose activity, negative = inhibition, usual class: inhibitors. HepG2 CAGA-GFP TGF-b/SMAD3 reporter, GFP fluorescence, 18 h; TGF-beta stimulated, 500 pg/mL final. hit rate 1.2% among 410,000; note: potency is the fitted concentration of half-maximal effect; % is set by controls: 0 for no effect and ±100 for the full control effect; nearly all actives have a fitted effect of over 65% in size
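HEPG2 CAGA-GFP, 1000 cells/well; 2 h settle, 37 C; cpd via pin tool; TGF-b 500 pg/mL final; 18 h, 37 C; GFP imaging ex488/em500-530; %Activity normalised to -TGF-b and +DMSO controls; CRC fit, curve class.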
Starred values were filed as active, the others as inactive; ? = inconclusive; . = no result shown; [ ] = another dose, or the depositor's remark. Unless noted, calls come from the whole dose curve; as a rule, active = well fitted curve in the direction sought with a large enough effect; inconclusive = small, poorly fitted or top-dose-only effect, or another doubt; inactive = no such curve, though single readings can be large; an effect the other way counts as inactive or inconclusive.

SMILES	ASM inhibitor	IL1B secr inh	DT40 TDP1 no CPT	TDP1 cell CPT	HepG2 viability	TGFb inhibitor
Cc1ccccc1CNC(=O)c1ccc(NC(=O)c2nsc3ccccc23)cc1	.	.	12µM*	15µM*	-44%	-11%
Cc1ccc(-n2nnc(-c3nsc(NC(=O)c4ccccc4C)n3)c2C)cc1Cl	.	.	6.5µM*	5.2µM*	2%	?
CCOc1ccc2nnc(-c3ccc(Br)cc3)n2n1	1%	11	15µM*	?	-5%	?
COCCNC(=O)c1c(NC(=O)Cc2coc3cc(C)ccc23)sc2c1CCCC2	.	.	?	23µM*	-1%	-2%
COc1ccc(-c2cn3c(C)c(C(=O)N4CCN(c5ccccc5)CC4)sc3n2)cc1	-10%	2	?	?	42%	15%
O=C(NCC(c1ccc(F)cc1)N1CCOCC1)c1ccc(C(=O)c2ccccc2)cc1 (stereo not drawn)	-1%	-10	21µM*	?	-37%	-11%
O=C1CN(C(=O)COC(=O)[C@@H]2CCCN2S(=O)(=O)c2ccc(Cl)cc2)c2ccccc2N1	0%	-9	-28%	-40%	-15%	-8%
CCCNC(=O)CCCCn1c(=S)[nH]c2c([nH]c3ccc(OC)cc32)c1=O	11%	6	5.8µM*	5.8µM*	15%	-6%
CCOC(=O)COc1c(OC)cc(Cl)cc1C1Nc2ccccc2C(=O)N1c1cccc(C)c1 (stereo not drawn)	284%	-11	26µM*	?	-58%	-22%
CCOC(=O)c1cc(-c2ccc(OC)cc2)n(CCC(=O)NC2CCC(C)CC2)c1C (stereo not drawn)	.	.	23µM*	16µM*	-9%	-20%
COc1ccc(OC)c(CC2C(=O)Nc3ccc(Br)cc32)c1 (stereo not drawn)	.	.	7.3µM*	10µM*	-53%	?
COC(=O)c1sc(NC(=O)c2ccc(C)o2)nc1C	2%	4	?	?	-46%	-30%
COc1ccc(/[N+]([O-])=C/c2ccco2)cc1	0%	-3	16µM*	15µM*	8%	10%
COc1cc(CCC(=O)Nc2ccc(C)c(S(=O)(=O)N(C)C)c2)cc(OC)c1OC	3%	5	21µM*	15µM*	1%	-17%
Cc1ccc(S(=O)(=O)NCCC(=O)N2CCCCCCC2)cc1	-3%	-7	?	-12%	0%	0%
CCN(CC)c1ccc(/C=N/Nc2nc3ccccc3[nH]2)c(O)c1	28%	-59*	4.6µM*	4.6µM*	-32%	16µM*
COc1ccc(NC(=S)NC(NC(C)=O)C(Cl)(Cl)Cl)c([N+](=O)[O-])c1 (stereo not drawn)	-1%	-54*	-19%	3%	-19%	-18%
COc1cc(/C=N/NC(=O)c2cc(-c3ccccc3OC(C)C)nc3ccccc23)ccc1O	-24%	3	1.8µM*	?	-44%	-3%
O=C(O)c1cc(N(Cc2ccccc2O)Cc2ccccc2O)ccc1O	.	.	.	.	-11%	-28%
COc1cccc(Nc2sc(C(=O)c3ccc(F)cc3)c(N)c2C(=O)NCc2ccc(Cl)cc2)c1	.	.	21µM*	-95%	-40%	?
CCc1cccc(-n2c(C)nc3c(cnn3-c3ccc(C)c(C)c3)c2=O)c1	.	.	23µM*	-74%	-35%	?
Cc1nn(-c2ccc(N3CCCCC3)nn2)c(C)c1CCC(=O)NCc1ccc(OC(C)C)cc1	.	.	16µM*	16µM*	-24%	-7%
Cc1ccc(NC(=O)CN(C)C(=O)c2ccc(NS(=O)(=O)c3cccc([N+](=O)[O-])c3)cc2)cc1	-5%	25	-13%	-3%	25%	15%
COc1cccc(C(C(=O)NCc2ccccc2)N2CCN(CCN3CCOCC3)CC2)c1OC (stereo not drawn)	.	0	-3%	-6%	.	.
Clc1cccc(-c2nnc(SC/C=C/c3ccccc3)n2Cc2ccco2)c1	-2%	-84*	?	21µM*	-27%	?
SMILES	ASM inhibitor	IL1B secr inh	DT40 TDP1 no CPT	TDP1 cell CPT	HepG2 viability	TGFb inhibitor
O=C(c1ccccc1)c1nn(-c2cccc(Cl)c2)c2nc(-c3ccccc3)cc(=O)n12	-2%	-13	?	-30%	27%	-9%
COc1ccc(S(=O)(=O)N2CCN(CC(=O)c3c(N)n(C)c(=O)n(C)c3=O)CC2)cc1OC	.	-27	-23%	-8%	1%	19%
Cc1cccc(NC(=O)Cn2nnc(-c3nc(-c4ccncc4)no3)c2N)c1	.	.	?	-22%	-13%	.
Cc1cccc(C)c1NC(=O)CN(Cc1ccc(Br)cc1)S(=O)(=O)c1ccccc1	.	.	15µM*	?	-15%	?
CSc1ccc(Cn2c(C)c(C(=O)NCc3ccc(F)cc3)sc2=O)cc1	.	?	?	23µM*	-18%	-6%
CCN1/C(=C/c2cccc[n+]2C)Sc2ccc(OC)cc21	-3%	?	2.3µM*	2.6µM*	-18%	4µM*
COc1cc(CNCCN2CCOCC2)ccc1OCc1cccc(Cl)c1	-1%	?	16µM*	?	-23%	67%
Cc1ccc(S(=O)(=O)Nc2cc3c(C(=O)OCc4ccccc4)c(C)oc3c3ccccc23)cc1	.	.	?	?	-25%	-1%
COCCNC(=S)Nc1ccc(N2CCOCC2)c(S(=O)(=O)Nc2ccc(Cl)cc2)c1	.	-3	10µM*	?	-16%	-11%
OCc1ccccc1-c1nc(NCc2ccccc2)nc2ccsc12	.	0	-25%	?	-12%	-12%
O=C(Cc1cccc(NC(=O)C2CCCN(C(=O)CCc3ccccc3)C2)c1)Nc1ccc(C(=O)N2CCCCC2)cc1 (stereo not drawn)	-3%	-108*	23µM*	29µM*	-9%	?
COc1ccc(C(C(=O)NC2CCCCC2)N(Cc2cccs2)C(=O)Cc2c[nH]c3ccccc23)cc1OC (stereo not drawn)	-4%	?	21µM*	13µM*	-1%	-1%
O=C(c1cccc([N+](=O)[O-])c1)N1c2ncnn2C2(CCCCC2)[C@@H]2CCCC[C@@H]21	.	.	8.2µM*	?	-16%	1%
Cc1cc(C)c2nc(N(Cc3cccnc3)C(=O)Cc3ccccc3)sc2c1	.	.	?	?	4%	0%
C/C(=N\NC(=O)c1cc(-c2ccccn2)nc2ccccc12)c1cccc([N+](=O)[O-])c1	-2%	9	?	-12%	-10%	-6%
COc1ccccc1N1CCN(C(=O)Nc2cccc(C)c2)CC1	-2%	-12	?	9%	5%	-3%
O=C(NCCc1ccccc1)c1ccc2c(c1)N(Cc1ccccc1)C(=O)CS2=O (stereo not drawn)	-5%	-7	?	?	-17%	-15%
